Tg IFNy HTS – T. gondii growth inhibition with IFN-gamma, primary screen, cell-based. Toxoplasma gondii growth in IFN-gamma-treated host cells; stronger effect = lower value. 69,000 tested, 3.8% active. AID 1259416, 2018. activity change, negative = inhibition, % (test concentration not listed); in the data active = activity change below about -70%, passing the limit was not always enough;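 also: host cells are HeLa cells infected with Toxoplasma gondii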
An asterisk follows results filed as active; i = inactive; ! = a repeat was not active. Only a selection was taken, and hits are over-represented in it overall.

SMILES	Tg IFNy HTS
Cc1ccccc1C1CCCN1C(=O)Cn1nc(C(F)(F)F)cc1C (stereo not given)	165
Cc1ccc(Nc2nc(C(=O)NC3CCCC3)nc3ccccc23)cc1	-35
OC(COc1ccc(F)cc1)(c1ccc(Cl)cc1)c1ccc(Cl)cc1	-99*
CCc1nc(SCC(=O)N2c3ccccc3Sc3ccccc32)c2ccccc2n1	-82*
COc1cccc(NC(=O)Nc2ccc3c(c2)C(=O)N(C)C[C@@H](OC)[C@H](C)CN[C@H](C)CO3)c1	20
C=CC(C)(C)c1cc(/C=C/C(=O)c2ccc(O)cc2)c(OC)cc1O	18
CCC(CC)C(=O)N1CCC2(C1)CN(c1cccc(F)c1)C(=O)CN2C (stereo not given)	16
CCn1nc(C(=O)N2CCN(Cc3ccncc3)CC2)c2c1CCN(C(=O)c1sc(C)nc1C)C2	4
CC[C@@]1(O)C(=O)OCc2c1cc1n(c2=O)Cc2cc3c([N+](=O)[O-])cccc3nc2-1	-80*
Cc1nc(-c2ccc(Cl)cc2)sc1CCNC(=O)c1ccccc1	-43
COc1cccc(-c2nc3c(s2)CN(S(=O)(=O)c2ccccc2C)CC3)c1	-107*
O=c1[nH]c(NC2CCN(Cc3nnnn3Cc3ccccc3)CC2)nc2c1CCCC2	-16
Cc1ccc(Nc2nc(N)nc(CN3CCc4ccccc4C3)n2)cc1	-99*
CN(CCc1ccccc1)Cc1cc(C(=O)N2CCN3CCCC3C2)no1 (stereo not given)	-16
CC(C)(C)CN1CC2CN(S(=O)(=O)c3ccccc3)CC2C1 (stereo not given)	-3
CC(C)CN(CC(C)C)C(=O)c1cc2cccnc2n(Cc2ccc(F)cc2)c1=O	44
Cc1cc2nnc(SCc3cc(=O)[nH]c4ccccc34)n2c2ccccc12	-3
COc1ccc(-c2cc(C(=O)N3CCC(C(=O)N4CCCCCC4)CC3)on2)cc1	3
Cc1nn(C)c(C)c1CNC(=O)Nc1csc2ccccc12	-64
CCCn1nnnc1SCC(=O)N1C(C)CCCC1C (stereo not given)	-76*
CN1CC2(CCCN(C(=O)CCc3nc4ccccc4[nH]c3=O)CC2)OC1=O (stereo not given)	-3
Cc1oc(-c2ccc(C(C)C)cc2)nc1Cn1c(=O)c2cccnc2n(-c2ccccc2)c1=O	16
CNC(=O)c1ccc(-c2nc(CN3CCN(S(C)(=O)=O)CC3)c(C)o2)cc1	-8
Cn1nc(CN2CCOC3(CNCCOC3)C2)c2c(Cl)cccc21 (stereo not given)	10
CC(C)=CC(=O)NCCC1CN(Cc2ccccc2F)CCO1 (stereo not given)	-6
SMILES	Tg IFNy HTS
Cc1oc(C2CCN(C(=O)Cc3cccc(F)c3)CC2)nc1C(=O)N1CCSCC1	-59
Cc1cc(C(=O)N2CCCCC2)c2c(=O)n(CC(=O)c3c(C)n(C)c4ccccc34)c(=O)n(C)c2n1	7
Cc1ccc(SCCC(=O)c2ccc(Cl)cc2)cc1	-10
CCOC(=O)[C@@]12CCCN(Cc3ccccn3)C[C@@H]1CN(c1ccccn1)C2	0
COc1ccc(S(=O)(=O)NC(Cc2ccsc2)c2ccccn2)cc1 (stereo not given)	33
CCOc1ccc(Nc2nc(N)nc(CN3CCN(C)CC3)n2)cc1	31
CC1CCN(S(=O)(=O)c2ccc3c(c2)CCC(=O)N3CC(=O)NC2CCCCC2)CC1	-16
Nc1nc2c(cnn2CCc2ccccc2)c2nc(-c3ccco3)nn12	-12
COc1ccc(-c2nc(NCC3CCN(Cc4cccc(F)c4)CC3)c3ccccc3n2)cc1	-81
COc1cc(N2CCC3(CC(=O)N(c4cccc(C#N)c4)C3)C2)ncn1 (stereo not given)	-10
C[C@H]1CN([C@@H](C)CO)C(=O)c2ccccc2-c2ccccc2CO[C@H]1CN(C)C(=O)NC1CCCCC1	14
COCCn1ccnc1CN1CCN(C(=O)c2ccccc2)CC1	188
CO[C@H]1CN(C)C(=O)c2cc(NC(=O)c3ccc(Oc4ccccc4)cc3)ccc2OC[C@@H](C)NC[C@H]1C	21
Cc1cnc(N2CCCn3c(CN4CCCC4)nnc3C2)nc1	-29
Cc1ccc(-c2nc(Cn3c(=O)c4c(C(=O)N5CCCCC5)cc(C)nc4n(C)c3=O)c(C)o2)cc1	7
Cn1c(=O)cc(C(=O)NCc2ccc(CN3CCCC3=O)cc2)c2ccccc21	-24
Cn1cc(-c2nc3c(c(NC4CC4)n2)CN(S(=O)(=O)c2cccc(F)c2)CC3)cn1	-74*
COc1cc(-c2ccc(=O)[nH]n2)ccc1OC(F)F	-87*
CCNC(=O)[C@@H]1C[C@@H](N)CN1C(=O)c1ccccc1-n1cccn1	-1
Cc1ccc2[nH]cc(-c3cccc(OCC(N)=O)c3)c2c1	24
Cc1nc(NCc2ccccc2OC(C)C)cc(-c2ccnc(N3CCOCC3)c2)n1	-31
CC(=O)c1ccc(-c2ccc(N)c(C(=O)c3ccccc3)c2)cc1	-85*
CCCS(=O)(=O)c1ccc2nc(NC(=O)OC)[nH]c2c1	-47
CC(C)NC(=O)N1Cc2cc(C(=O)NC3Cc4ccccc4C3)nc(-c3cccc(-c4cccnc4)c3)c2[C@H]1CCO	-57
O=C(OCC(O)CNC12CC3CC(CC(C3)C1)C2)C12CC3CC(CC(C3)C1)C2 (stereo not given)	-89*

From PubChem
